Measurements published in ChEMBL document CHEMBL3988442, “University of Dundee, Small-Polar-MMV Screening Library” (2021).

Experiments:
[1] = molecular target: T1, Aspartate--tRNA(Asp/Asn) ligase (Mycobacterium tuberculosis (strain ATCC 25618 / H37Rv)) (UniProt P9WFW3); assay: Assay for Asp RNA synthetase-1 from Mycobacterium tuberculosis; assay type: functional; parameters: scale not given: direction of the effect not stated beside the values; conditions: 30 µM; further: in the data most compounds retested in dose-response had high values
T1 sequence (whole entry): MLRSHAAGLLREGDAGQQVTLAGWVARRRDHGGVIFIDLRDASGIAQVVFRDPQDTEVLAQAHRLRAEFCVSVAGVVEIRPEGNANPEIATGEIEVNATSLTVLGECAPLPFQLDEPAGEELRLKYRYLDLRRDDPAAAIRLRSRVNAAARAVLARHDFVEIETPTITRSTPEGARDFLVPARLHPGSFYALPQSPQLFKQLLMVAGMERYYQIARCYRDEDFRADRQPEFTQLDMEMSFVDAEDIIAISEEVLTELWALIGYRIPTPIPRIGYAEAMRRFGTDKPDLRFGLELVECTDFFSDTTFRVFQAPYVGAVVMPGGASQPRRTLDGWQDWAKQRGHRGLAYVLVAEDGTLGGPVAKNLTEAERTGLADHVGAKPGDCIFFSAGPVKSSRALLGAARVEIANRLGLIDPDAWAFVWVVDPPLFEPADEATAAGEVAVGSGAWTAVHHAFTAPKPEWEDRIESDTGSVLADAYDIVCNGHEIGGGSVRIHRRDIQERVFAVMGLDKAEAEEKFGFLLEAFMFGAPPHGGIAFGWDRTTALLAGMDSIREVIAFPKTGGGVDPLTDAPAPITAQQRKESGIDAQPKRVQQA

[2] = molecular target: Shiga toxin 2 (Escherichia coli O157:H7) (UniProt P09385+P09386); assay: E. coli 0.157:H7 Shiga Toxin SOP - stx2 screening assay; assay type: functional; parameters: scale not given: direction of the effect not stated beside the values; conditions: 30 µM

| Structure (SMILES) | Percent Effect [1] | Percent Effect [2] |
| --- | --- | --- |
| CCc1csc(CCNC(=O)C2CC(=O)N(C(C)C)C2)n1 (stereo not given) | -1.9% | -30.4% |
| CC(NCc1ccc(Cl)o1)c1nnc2n1CCCC2 (stereo not given) | -3.67% | -31% |
| COc1cc2ncn(CC(=O)NCCCN(C)C)c(=O)c2cc1OC | -2.9% | -29.9% |
| CCN(CCC(F)(F)F)C(=O)Nc1cccc(N2CCOCC2)c1 | 1.08% | -51.5% |
| CC(C)N1CCN(C(=O)Nc2cnn(CC(N)=O)c2)CC1 | -5.08% | -11.9% |
| CCN(CC)CC1CN(CCc2ccccc2)Cc2nccn2C1 (stereo not given) | -4.79% | 4.72% |
| CCOC(=O)N1CCN(c2nc(NCCCO)c3ccccc3n2)CC1 | 1.68% | -29.9% |
| O=C(NC1(c2cccc(F)c2)CCOCC1)c1cc[nH]n1 | 3.45% | -26.7% |
| O=C(NCCCNCC1CNc2ccnn2C1)c1ccccc1 (stereo not given) | 0.0558% | -16.8% |
| CCc1nnc2n1CCN(C(=O)C(C)COCc1ccccc1)C2 (stereo not given) | 0.562% | 31.4% |
